# The list is not random: actives were taken first. Their share in the collection is about 8.5%.
# FBPA coupling cs: coupling enzyme interference in Giardia aldolase counter-screen. coupling enzyme system counterscreen, AmpLite Red fluorescence. AID 2472. 290,000 tested, 0.67% active. activity change, negative = inhibition, % at 58.2 µM, hits read low; in the data active = activity change below about -30%
#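 Activity here indicates interference with the coupling reaction, not aldolase inhibition. Compounds at 57.5 uM final met coupling enzymes for 10 min at RT; substrate and AmpLite Red detection followed, with a 525/598 nm fluorescence read after 20 min.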
# RGS12 GoLoco inh: RGS12 GoLoco-Gai1 interaction inhibition; Gai1:RGS12 GoLoco peptide FP, rhodamine, 10 min; Potency, µM (titrated, usually from 61.6 µM), hits mostly inhibitors; 230,000 tested, 0.44% active; active = well fitted inhibition curve with a large enough effect, not every such curve was filed as active; inactive = no such curve, though single readings can be large or run the other way; also: nearly all actives have a fitted effect of over 30% in size
# Sfp inh: inhibitors of Bacillus subtilis Sfp phosphopantetheinyl transferase. Q9F4F7. Biochemical Sfp PPTase activity, qHTS. Potency, µM, actives largely listed as inhibitors. 310,000 tested, 3.5% active. AID 1490;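 also: the enzyme is Sfp with the accession as filed and its product quenches rhodamine fluorescence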
#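 Sfp 15 nM + cpd, 15 min RT; start w/ rhodamine-CoA 5 uM, BHQ-2-YbbR 12.5 uM (final); 50 mM Hepes pH 7.6, 10 mM MgCl2, 0.01% NP-40, 0.01% BSA; read 525/598 nm at 0 and 30 min.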
# KDM4E inh: inhibitors of human JMJD2E histone demethylase; B2RXH2; Potency, µM (titrated, usually from 57.1 µM), actives largely listed as inhibitors; 230,000 tested, 1.6% active; JMJD2E catalytic domain, FDH-coupled NADH fluorescence (FDH is formaldehyde dehydrogenase); also: nearly all actives have a fitted effect of over 50% in size
# Target sequence (B2RXH2 1-337 limits assumed): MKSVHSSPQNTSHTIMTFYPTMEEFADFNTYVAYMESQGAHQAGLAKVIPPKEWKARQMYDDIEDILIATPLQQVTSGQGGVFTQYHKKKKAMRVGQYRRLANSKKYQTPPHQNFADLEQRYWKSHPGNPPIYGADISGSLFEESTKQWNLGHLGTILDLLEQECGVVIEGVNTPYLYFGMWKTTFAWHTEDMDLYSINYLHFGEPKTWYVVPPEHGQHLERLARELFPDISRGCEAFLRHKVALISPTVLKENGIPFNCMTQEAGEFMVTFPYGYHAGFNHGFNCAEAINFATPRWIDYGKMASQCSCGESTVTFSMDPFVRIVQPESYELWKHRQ
# ALDH1A1 block: ALDH1A1 (human) enzyme inhibition | 220,000 tested, 7.3% active | AID 1030 | Potency, µM (top dose mostly 75.3 µM), most hits filed as inhibitors | Purified ALDH1A1, NADH fluorescence, propionaldehyde substrate | P00352; active = well fitted inhibition curve with a large enough effect, not every such curve was filed as active; inconclusive = small, poorly fitted or top-dose-only effect, or another doubt; inactive = no such curve, though single readings can be large or run the other way
# NPSR antagonist: neuropeptide S receptor (human) antagonism, cAMP; Q6W5P4; CHO-NPSR cells, cAMP TR-FRET, antagonist mode; Potency, µM (doses to about 38.3 µM), hits mostly inhibitors; 220,000 tested, 1% active; also: nearly all actives have a fitted effect of over 50% in size
# A number is an active result; 0 = inactive; ? = inconclusive; - = no result given; ! = a repeat was not active; [ ] = dose if it differs, or a comment. Unless noted, calls follow the shape of the dose curve; as a rule, active = well fitted curve in the direction sought with a large enough effect; inconclusive = small, poorly fitted or top-dose-only effect, or another doubt; inactive = no such curve, though single readings can be large; an effect the other way counts as inactive or inconclusive.
SMILES,FBPA coupling cs,RGS12 GoLoco inh,Sfp inh,KDM4E inh,ALDH1A1 block,NPSR antagonist
Cc1ccccc1OC1CCN(C(=O)c2cc(COc3ccccc3)on2)CC1,-,-,0,-,-,-
O=C(COC(=O)c1ccc([N+](=O)[O-])o1)Nc1cccc(S(=O)(=O)N2CCOCC2)c1,0,0,0,0,1µM,0
CN(C)c1cc(NC(=O)CNC(C)(C)C)c2ccccc2n1,0,0,79.4µM,?,-,0
COc1ccc(-c2[nH]ncc2CN(C)CCc2c(C)n[nH]c2C)c(F)c1,0,0,0,0,10µM,0
CC1=NOC2(C1)N(C)c1ccccc1C2(C)C (configuration not stated),0,0,0,?,0,0
Cc1ccc(NC(=O)CC2SC(=O)N(c3ccccc3)C2=O)cc1 (configuration not stated),0,0,20µM,0,10µM,?
CCOC(=O)c1sc(NC(=O)C2C3C=CC(C3)C2C(=O)O)nc1C (configuration not stated),0,0,0,0,0.5µM,0
Cc1ccc(NC(=O)CCC(=O)OCC(=O)c2ccc(Oc3ccc([N+](=O)[O-])cc3)cc2)cc1,0,0,?,0,0,0
Cc1cccn2c(CNCCc3ccco3)c(C(=O)N3CCOCC3)nc12,0,-,0,-,-,-
COc1ccccc1OCCC(=O)OCC(=O)Nc1cc(S(=O)(=O)N2CCOCC2)ccc1Cl,0,0,0,0,6.3µM,0
Clc1nc2nc3n(c2nc1Cl)CCC3,0,0,0,?,-,0
Cc1nc(SCC(=O)c2cccs2)c2oc3ccccc3c2n1,0,0,79.4µM,0,0,0
C=CCNC(=O)/C(=C\c1ccco1)NC(=O)c1ccco1,0,-,0,-,-,-
CCn1nc(C(=O)OC(C(=O)c2c[nH]c3ccccc23)c2ccccc2)c2ccccc2c1=O (configuration not stated),0,0,0,0,?,?
O=C(CSc1nnnn1Cc1ccccc1)Nc1cccc(F)c1,0,-,0,-,-,-
O=c1c(-n2cncn2)c[nH]n1-c1cccc(Cl)n1,0,0,56µM,0,?,0
COc1ccc(OC)c(CCNC(=O)c2ccc(CS(=O)Cc3ccc(Cl)cc3)o2)c1 (configuration not stated),-,-,0,-,-,-
CN(C)S(=O)(=O)c1cc(NC(=O)CN2CCc3ccccc32)ccc1Cl,0,0,0,0,1.6µM,0
CC1(C)CC(=O)C2=C(C1)N(c1ccc(F)cc1)C(N)=C(C#N)C2c1cccs1 (configuration not stated),-,0,0,0,0,0
O=C(O)c1ccc(C(=O)c2ccc3c(c2)C(=O)N(Cc2ccco2)C3=O)cc1,0,0,0,0,11µM,0
COc1ccc(CNc2ncnc3ccc(-c4ccc(C(=O)N(C)C)cc4)cc23)c(OC)c1,0,0,0,-,?,-
O=C(CSc1ccc(-c2ccco2)nn1)NC1CCCCC1,0,0,25.1µM,?,3.98µM,0
COc1ccc(C)cc1NC(=O)CN1C(=O)COc2ccc(S(=O)(=O)N3CCCCC3)cc21,0,-,0,-,-,-
COc1ccccc1CNC(=O)Cn1c(=O)oc2cc(S(=O)(=O)N3CCCC3)ccc21,0,-,0,-,-,-
O=[N+]([O-])c1ccc(N2CCN(C(=S)NCc3ccc(Cl)cc3)CC2)cc1,0,0,0,0,11µM,0
SMILES,FBPA coupling cs,RGS12 GoLoco inh,Sfp inh,KDM4E inh,ALDH1A1 block,NPSR antagonist
O=C(COC(=O)c1ccc2c(c1)S(=O)(=O)c1ccccc1C2=O)NC1CC1,0,0,0,0,14µM,0
CC(=O)N1CCCc2cc(S(=O)(=O)N3CCCC(C(=O)Nc4ccccc4C)C3)ccc21 (configuration not stated),0,-,0,-,-,-
CCOC(=O)N/N=C(\CCC(=O)O)c1cccs1,0,0,0,0,-,0
COc1ccc(CCN(C)C(=O)CNC(=O)Cc2cccc3ccccc23)cc1OC,-,-,0,-,-,-
O=[N+]([O-])c1ccc(O)c(/C=N/Nc2nn[nH]n2)c1,0,0,0,14.1µM,0,0
COc1ccc(-c2[nH]ncc2CN(C)C(C)c2cccs2)c(F)c1 (configuration not stated),0,0,0,0,?,0
Cc1ccc(C2/C(=C(\O)c3ccc4c(c3)OCCO4)C(=O)C(=O)N2CCCN(C)C)o1 (configuration not stated),0,0,0,0,?,0
Cc1c(C(=O)Oc2cccc3cccnc23)cccc1[N+](=O)[O-],0,0,0,?,?,0
CC12C(=O)N(Cc3ccco3)C(=O)C1C1c3ccccc3C2c2ccccc21 (configuration not stated),0,0,0,0,16µM,0
COc1ccccc1/C=C/C=N/n1c(-c2n[nH]c3c2CCC3)n[nH]c1=S,0,0,22µM,?,8.9µM,0
O=C(O)CCC(=O)Nc1ccc(Oc2ncnc3cc(Cl)ccc23)nc1,0,0,0,?,-,0
C[C@H](NC(=O)c1nc[nH]c1C(=O)N[C@@H](Cc1ccccc1)C(=O)OC(C)(C)C)c1ccccc1,0,0,0,0,17.8µM,?
C(=N\Nc1nc(-c2ccccc2)cs1)/c1cccnc1,0,0,56µM,0,0,0
Cc1cc(C)c2c(CN3CCN(Cc4ccc5c(c4)OCO5)CC3)cc(=O)oc2c1,0,0,0,0,12.6µM,?
COc1ccc(C2C(C#N)=C(N)OC3=C2C(=O)CC(C)(C)C3)cc1 (configuration not stated),0,0,0,0,4.47µM,0
O=C(Nc1ccc(S(=O)(=O)Nc2cnc3ccccc3n2)cc1)c1cccc(OC(F)F)c1,0,-,0,-,-,-
COc1ccc(NC(=S)Nc2ccc(OCc3ccccc3)cc2)c(OC)c1,0,0,0,0,10µM,0
CCOCCOc1nc(C)cc(C)c1S(=O)(=O)c1ccccc1C,0,0,0,0,0,0
O=C(Nc1ccc(O)cc1)c1ccc2c(c1)C(=O)N(Cc1ccco1)C2=O,0,0,0,0,14µM,0
O=C(CN(Cc1ccccc1)S(=O)(=O)c1ccccc1)N/N=C/c1ccccc1[N+](=O)[O-],0,0,0,0,11µM,0
N#Cc1ccc(Cl)cc1NC(=O)CNCc1cccs1,0,-,56µM,-,-,-
CCCCCCCn1c2c(c(=N)c3c1CCC3)CCCC2,0,0,0,3.5µM,0,0
Cc1cccc(NC(=S)NNC(=O)c2ccccc2Br)c1,0,0,0,0,?,0
CCCN(C(=O)CSc1nnnn1-c1ccccc1OC)C1CCS(=O)(=O)C1 (configuration not stated),0,-,0,-,-,-
CSCC[C@H](NC(=O)CNC(=O)CNC(=O)[C@H](CO)NC(=O)[C@H](CCCNC(=N)N)NC(=O)[C@H](CO)NC(=O)[C@H](CC(C)C)NC(=O)[C@H](CC(C)C)NC(=O)CNC(=O)[C@H](C)NC(=O)[C@H](CC(C)C)NC(=O)[C@H](CCCNC(=N)N)NC(=O)[C@H](Cc1cnc[nH]1)NC(=O)[C@@H](NC(=O)[C@@H](N)C(C)C)[C@@H](C)O)C(=O)N[C@H](C(=O)N[C@@H](CCCCN)C(=O)N[C@@H](CO)C(=O)N[C@@H](CC(N)=O)C(=O)N[C@@H](Cc1ccccc1)C(=O)N[C@H](C(=O)N1CCC[C@H]1C(=O)N[C@H](C(=O)N[C@@H](CC(N)=O)C(=O)N[C@H](C(=O)NCC(=O)N[C@@H](CO)C(=O)N[C@@H](CCCCN)C(=O)N[C@@H](C)C(=O)N[C@@H](Cc1ccccc1)C(N)=O)C(C)C)[C@@H](C)O)C(C)C)C(C)C,0,-,0,-,-,-
Cc1cccc2cc(CN(Cc3nnnn3C3CCCCC3)C3CCCC3)c3nnnn3c12,0,0,0,0,3.16µM,?
N#Cc1cccc(-c2ccc3ncnc(N4CCNCC4)c3c2)c1,0,0,0,-,0,-
COc1ccc(Cn2c(-c3ccc(OC)cc3)nc3c(c(=O)c4ccccc4n3C)c2=O)cc1,0,0,0,0,0.28µM,0
